Data from PubChem BioAssay (EPA / NIEHS).
“And” between values parts separate entries of the source, which are not always exact repeats. Equal values may be shown once. The source made the active and inactive calls. The calls were made as follows: active = hit-call score of the fitted dose curve at least 0.9, where 1 is the maximum; inactive = score below 0.9.

What was measured:
[1] = biological target: CCAAT/enhancer-binding protein beta (Homo sapiens) (UniProt P17676); assay: ATG_C_EBP_CIS: Attagene CIS-FACTORIAL HepG2 Assay for human CCAAT/Enhancer Binding Protein (C/EBP) beta (AID 2282927); conditions: HepG2 Attagene cis-factorial transcription factor reporter; actives raise or lower the signal
How it was run: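 Chemical-treated HepG2 cells (24 h) bearing cis-regulated reporter constructs were processed for total RNA, then reverse transcription, PCR amplification, fluorescent primer extension and fragment analysis; gain- and loss-of-signal were fitted against DMSO.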

[2] = ATG_CMV_CIS: Attagene CIS-FACTORIAL HepG2 Assay for human CMV (Internal Marker) (AID 2282928); conditions: HepG2 CMV promoter reporter, transcription factor profiling; actives raise or lower the signal;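 also: endpoint acts as a background internal control marker rather than a target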
How it was run: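 24 h chemical treatment, HepG2 with transient multi-reporter transfection; RNA → oligo(dT) RT → PCR → 6-FAM extension → HpaI digest → CE fluorescence. Bidirectional fit, DMSO negative control.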

[3] = ATG_DR4_LXR_CIS: Attagene CIS-FACTORIAL HepG2 Assay for human Liver X Receptor (LXR), DR4 submotif (AID 2282929); conditions: HepG2 Attagene DR4 cis-reporter, mRNA transcription; AC50: actives raise or lower the signal unless noted; outcome: actives raise or lower the signal unless noted
How it was run: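 Measures endogenous transcription factor activity via a DR4-driven reporter transcript in human HepG2 cells. Compounds incubated 24 h; mRNA quantified by RT-PCR and capillary electrophoresis, analysed as gain or loss of signal versus DMSO.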

[4] = ATG_AP_1_CIS: Attagene CIS-FACTORIAL HepG2 Assay for human Activator Protein 1 (AP-1) (AID 2282931); conditions: HepG2 Attagene cis-factorial AP-1 reporter mRNA; actives raise or lower the signal
How it was run: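 Bidirectional concentration-response fitting against DMSO controls. Underlying signal: reporter mRNA from cis-promoter constructs in transiently transfected HepG2, measured after 24 h by RT-PCR and capillary electrophoresis.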

[5] = ATG_AP_2_CIS: Attagene CIS-FACTORIAL HepG2 Assay for human Activator Protein 2 (AP-2) (AID 2282932); conditions: HepG2 AP-2 cis-reporter, Attagene transcription factor profiling; AC50: actives raise or lower the signal unless noted; outcome: actives raise or lower the signal unless noted
How it was run: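 Cells (HepG2) transfected with promoter-driven reporter constructs, treated 24 h. Total RNA reverse-transcribed, reporter cDNA PCR-amplified, FAM-labelled by primer extension, digested, resolved by capillary electrophoresis. Activity fitted both directions versus DMSO.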

[6] = ATG_BRE_CIS: Attagene CIS-FACTORIAL HepG2 Assay for human Bone Morphogenetic Protein (BMP) Response Element (BRE) (AID 2282933); conditions: HepG2 BMP response element reporter, Attagene transcription factor profiling; actives raise or lower the signal
How it was run: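 After a 24 h chemical treatment, transiently transfected HepG2 cells were lysed for RNA; reporter transcripts were quantified by fluorescent RT-PCR and capillary electrophoresis, normalised to DMSO.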

[7] = biological target: Retinoic acid receptor alpha (Homo sapiens) (UniProt P10276); assay: ATG_DR5_RAR_CIS: Attagene CIS-FACTORIAL HepG2 Assay for human Retinoic Acid Receptor Alpha (RARE), DR5 submotif (AID 2282934); conditions: HepG2 Attagene cis-factorial RARE DR5 reporter, mRNA; actives raise or lower the signal;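 as to AC50: reporter responds to endogenous RAR alpha beta and gamma in HepG2 not RARA alone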
How it was run: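 Transfected HepG2 reporter cells are exposed to chemicals for 24 h. Then RNA is extracted and the DR5 element reporter transcript is measured by RT-PCR and capillary electrophoresis, with bidirectional curve fitting relative to DMSO.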

[8] = ATG_E_Box_CIS: Attagene CIS-FACTORIAL HepG2 Assay for human Enhancer Box (E-box) (AID 2282936); conditions: HepG2 E-box cis-reporter transcription, actives raise or lower the signal
How it was run: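 Endogenous transcription factor activity was sensed in human HepG2 liver cells through transfected cis-promoter reporter units. After 24 h of dosing, total RNA was reverse-transcribed and reporter cDNA resolved by capillary electrophoresis.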

[9] = ATG_M_61_CIS: Attagene CIS-FACTORIAL HepG2 Assay for M61 Transcription Factor (Internal Marker) (AID 2282937); conditions: HepG2 Attagene CIS-FACTORIAL M61 internal marker reporter; actives raise or lower the signal
How it was run: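 Fluorescence from labelled cDNA fragments, separated by capillary electrophoresis, quantifies reporter induction. HepG2 cells bearing transiently transfected cis-promoter MRTUs were incubated with test chemical for 24 h; DMSO defined baseline for gain/loss fitting.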

[10] = ATG_EGR_CIS: Attagene CIS-FACTORIAL HepG2 Assay for human Early Growth Response 1 (EGR1) (AID 2282938); conditions: HepG2 Attagene CIS-FACTORIAL EGR reporter mRNA; actives raise or lower the signal
How it was run: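 Cell-based multiplex transcription assay: HepG2 carrying transfected cis-element reporter units, 24 h chemical treatment. Fluorescence from capillary electrophoresis of RT-PCR products gives mRNA levels; fitting is bidirectional relative to DMSO.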

[11] = biological target: Hepatocyte nuclear factor 3-beta (Homo sapiens) (UniProt Q9Y261); assay: ATG_FoxA2_CIS: Attagene CIS-FACTORIAL HepG2 Assay for human Forkhead box A2 (FOXA2) (AID 2282942); conditions: HepG2 cis-reporter transcription factor activity, 24 h; actives raise or lower the signal
How it was run: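 In transiently transfected human HepG2 cells, promoter-driven reporter mRNA levels after 24 h chemical exposure are determined via RT-PCR with capillary electrophoresis. DMSO serves as baseline for bidirectional fitting.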

[12] = ATG_FoxO_CIS: Attagene CIS-FACTORIAL HepG2 Assay for human Forkhead box O (FoxO) (AID 2282943); conditions: HepG2 Attagene cis-reporter, FoxO element, mRNA; actives raise or lower the signal
How it was run: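 24 h chemical exposure, HepG2 with transient cis-MRTU transfection. RNA extraction, oligo(dT) RT, reporter-specific PCR, primer-extension labelling, HpaI digestion, CE fragment analysis; bidirectional fit, DMSO baseline.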

[13] = ATG_GATA_CIS: Attagene CIS-FACTORIAL HepG2 Assay for human GATA Binding Protein (AID 2282944); conditions: HepG2 GATA cis-element reporter, Attagene multiplex mRNA; actives raise or lower the signal
How it was run: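 Measures endogenous transcription factor-driven reporter mRNA in HepG2 cells transiently carrying cis-regulated constructs. 24 h dosing; RNA via oligo(dT) reverse transcription, PCR, HpaI digestion, capillary electrophoresis; fitted relative to DMSO.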

[14] = biological target: Aryl hydrocarbon receptor (Homo sapiens) (UniProt P35869); assay: ATG_Ahr_CIS: Attagene CIS-FACTORIAL HepG2 Assay for human Aryl Hydrocarbon Receptor (Ahr) (AID 2282930); conditions: HepG2 AhR cis-factorial reporter transcription; actives raise or lower the signal
How it was run: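 Following 24 h of chemical dosing, transfected HepG2 liver cells with cis-driven reporter units were lysed for RNA; reporter mRNA was quantified via RT-PCR and capillary electrophoresis, and responses fitted bidirectionally from DMSO.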

[15] = biological target: Transcription factor E2F1 (Homo sapiens) (UniProt Q01094); assay: ATG_E2F_CIS: Attagene CIS-FACTORIAL HepG2 Assay for human E2F Transcription Factor 1 (AID 2282935); conditions: HepG2 Attagene cis-reporter, E2F reporter RNA transcripts; actives raise or lower the signal
How it was run: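 First, HepG2 cells were transfected with reporter transcription units. Next, they were dosed for 24 h. Then RNA was isolated, converted to cDNA, PCR-amplified, FAM-labeled, HpaI-digested and analyzed by capillary electrophoresis.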

[16] = ATG_M_19_CIS: Attagene CIS-FACTORIAL HepG2 Assay for M19 Transcription Factor (Internal Marker) (AID 2282939); conditions: HepG2 Attagene CIS-FACTORIAL M19 internal marker reporter; actives raise or lower the signal
How it was run: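 In this multiplexed cell assay, transiently transfected HepG2 reporter units report endogenous transcription-factor activity; after 24 hours of treatment, labelled reporter cDNA fragments are quantified by capillary electrophoresis and fitted bidirectionally against DMSO.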

[17] = ATG_ERE_CIS: Attagene CIS-FACTORIAL HepG2 Assay for Estrogen Response Element (ERE) (AID 2282940); conditions: HepG2 ERE cis-reporter, Attagene RNA transcript; actives raise or lower the signal
How it was run: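 Measuring endogenous transcription factor output, the assay doses transfected HepG2 cells for 24 hours and quantifies reporter transcripts by fluorescent RT-PCR and capillary electrophoresis, with DMSO as baseline.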

[18] = ATG_Ets_CIS: Attagene CIS-FACTORIAL HepG2 Assay for human Erythroblast Transformation Specific (ETS) (AID 2282941); conditions: HepG2 ETS cis-reporter transcription; AC50: actives raise or lower the signal unless noted; outcome: actives raise or lower the signal unless noted
How it was run: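 Cis-regulated reporter mRNA induction in HepG2 (transient transfection), 24 h exposure, RT-PCR plus capillary electrophoresis detection; DMSO serves as negative control and baseline.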

[19] = ATG_GLI_CIS: Attagene CIS-FACTORIAL HepG2 Assay for human Zinc Finger Protein GLI1 (AID 2282945); conditions: HepG2, Attagene cis-factorial reporter mRNA, GLI element; actives raise or lower the signal
How it was run: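 HepG2 cells transiently transfected with cis-promoter multiplexed reporter units report endogenous transcription factor activity. After 24 h chemical exposure, reporter mRNA was quantified by RT-PCR, 6-FAM labelling, HpaI digestion and capillary electrophoresis, with bidirectional fitting against DMSO.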

[20] = biological target: Bile acid receptor (Homo sapiens) (UniProt Q96RI1); assay: ATG_IR1_CIS: Attagene CIS-FACTORIAL HepG2 Assay for human Nuclear Receptor Subfamily 1 Group H Member 4 (NR1H4), IR1 submotif (AID 2282946); conditions: IR1 reporter transcription, actives raise or lower the signal
How it was run: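 Readout: reporter transcript levels by RT-PCR with fluorescent capillary electrophoresis, from HepG2 cells transiently transfected with multiplexed cis-regulated reporters and dosed 24 h. Gain- or loss-of-signal fitted versus DMSO negative control.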

Chain of Transcription factor E2F1 (Homo sapiens) (Q01094 whole entry, looked up): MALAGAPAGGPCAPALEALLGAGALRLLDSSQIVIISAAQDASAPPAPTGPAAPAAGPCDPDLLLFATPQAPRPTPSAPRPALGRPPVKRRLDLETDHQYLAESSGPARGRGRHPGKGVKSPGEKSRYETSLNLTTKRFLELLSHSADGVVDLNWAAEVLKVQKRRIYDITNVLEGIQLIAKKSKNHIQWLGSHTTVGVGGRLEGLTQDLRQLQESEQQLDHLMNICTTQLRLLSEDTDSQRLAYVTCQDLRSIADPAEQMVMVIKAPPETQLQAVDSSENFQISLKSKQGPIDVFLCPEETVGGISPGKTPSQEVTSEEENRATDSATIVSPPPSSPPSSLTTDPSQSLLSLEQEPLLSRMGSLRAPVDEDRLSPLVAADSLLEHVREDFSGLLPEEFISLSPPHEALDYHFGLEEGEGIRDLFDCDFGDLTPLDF
Chain of CCAAT/enhancer-binding protein beta (Homo sapiens) (P17676 whole entry, looked up, the tested form may be a part): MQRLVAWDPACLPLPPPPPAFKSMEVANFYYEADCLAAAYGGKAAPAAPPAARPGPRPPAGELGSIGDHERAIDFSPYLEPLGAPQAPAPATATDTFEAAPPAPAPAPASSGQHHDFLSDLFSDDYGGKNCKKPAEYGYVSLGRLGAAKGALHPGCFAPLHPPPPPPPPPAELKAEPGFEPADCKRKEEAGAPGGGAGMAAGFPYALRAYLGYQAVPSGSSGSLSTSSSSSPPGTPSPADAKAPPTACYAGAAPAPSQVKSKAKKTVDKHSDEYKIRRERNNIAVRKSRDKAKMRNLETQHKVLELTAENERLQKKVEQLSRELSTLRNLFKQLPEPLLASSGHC
Chain of Hepatocyte nuclear factor 3-beta (Homo sapiens) (Q9Y261 whole entry, looked up): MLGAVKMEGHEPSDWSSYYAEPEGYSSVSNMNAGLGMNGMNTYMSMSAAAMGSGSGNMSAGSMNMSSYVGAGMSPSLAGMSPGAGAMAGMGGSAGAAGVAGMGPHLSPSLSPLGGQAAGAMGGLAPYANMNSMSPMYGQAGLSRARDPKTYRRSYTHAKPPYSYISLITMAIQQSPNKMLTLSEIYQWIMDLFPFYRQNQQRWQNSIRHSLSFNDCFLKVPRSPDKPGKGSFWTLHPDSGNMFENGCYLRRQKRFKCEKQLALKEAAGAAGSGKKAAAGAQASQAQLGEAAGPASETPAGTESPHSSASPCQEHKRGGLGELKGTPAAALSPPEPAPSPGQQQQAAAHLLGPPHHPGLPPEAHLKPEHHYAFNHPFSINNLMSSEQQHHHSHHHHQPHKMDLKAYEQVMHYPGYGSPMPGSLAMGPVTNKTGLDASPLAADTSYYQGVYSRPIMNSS
Chain of Aryl hydrocarbon receptor (Homo sapiens) (P35869 whole entry, looked up): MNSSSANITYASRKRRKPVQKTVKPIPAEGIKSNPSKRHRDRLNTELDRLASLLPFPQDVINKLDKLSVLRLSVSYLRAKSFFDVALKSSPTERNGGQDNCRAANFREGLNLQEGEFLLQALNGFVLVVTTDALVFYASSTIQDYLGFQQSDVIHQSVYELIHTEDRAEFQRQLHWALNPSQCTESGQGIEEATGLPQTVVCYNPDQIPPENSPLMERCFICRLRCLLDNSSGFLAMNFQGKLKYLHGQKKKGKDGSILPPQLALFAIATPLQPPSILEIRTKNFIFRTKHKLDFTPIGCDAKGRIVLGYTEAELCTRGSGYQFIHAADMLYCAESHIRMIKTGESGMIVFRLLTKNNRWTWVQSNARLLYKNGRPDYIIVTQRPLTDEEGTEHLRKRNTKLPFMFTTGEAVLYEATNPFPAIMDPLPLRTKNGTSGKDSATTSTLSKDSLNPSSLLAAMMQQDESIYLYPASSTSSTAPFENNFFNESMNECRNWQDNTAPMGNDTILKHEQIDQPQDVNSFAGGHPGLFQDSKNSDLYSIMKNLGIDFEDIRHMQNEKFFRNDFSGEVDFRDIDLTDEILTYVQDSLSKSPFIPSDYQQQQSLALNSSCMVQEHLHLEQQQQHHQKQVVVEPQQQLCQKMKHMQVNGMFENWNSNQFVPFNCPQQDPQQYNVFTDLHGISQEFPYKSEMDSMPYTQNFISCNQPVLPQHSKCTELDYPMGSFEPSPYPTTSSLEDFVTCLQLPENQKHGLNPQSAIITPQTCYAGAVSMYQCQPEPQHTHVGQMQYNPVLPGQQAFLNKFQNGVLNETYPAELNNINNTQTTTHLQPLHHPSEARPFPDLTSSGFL
Chain of Retinoic acid receptor alpha (Homo sapiens) (P10276 whole entry, looked up): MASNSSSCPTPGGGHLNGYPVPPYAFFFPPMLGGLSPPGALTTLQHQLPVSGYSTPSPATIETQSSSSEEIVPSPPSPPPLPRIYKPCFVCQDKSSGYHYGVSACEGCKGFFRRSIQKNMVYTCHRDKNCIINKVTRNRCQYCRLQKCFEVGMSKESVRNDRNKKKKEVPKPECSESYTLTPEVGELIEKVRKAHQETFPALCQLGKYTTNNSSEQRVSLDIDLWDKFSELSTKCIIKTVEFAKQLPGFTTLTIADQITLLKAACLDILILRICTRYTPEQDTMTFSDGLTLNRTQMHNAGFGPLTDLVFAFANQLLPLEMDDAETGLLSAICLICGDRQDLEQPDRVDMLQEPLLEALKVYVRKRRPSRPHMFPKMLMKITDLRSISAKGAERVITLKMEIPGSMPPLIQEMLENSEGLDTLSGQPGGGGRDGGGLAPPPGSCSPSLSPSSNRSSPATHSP
Chain of Bile acid receptor (Homo sapiens) (Q96RI1 whole entry, looked up): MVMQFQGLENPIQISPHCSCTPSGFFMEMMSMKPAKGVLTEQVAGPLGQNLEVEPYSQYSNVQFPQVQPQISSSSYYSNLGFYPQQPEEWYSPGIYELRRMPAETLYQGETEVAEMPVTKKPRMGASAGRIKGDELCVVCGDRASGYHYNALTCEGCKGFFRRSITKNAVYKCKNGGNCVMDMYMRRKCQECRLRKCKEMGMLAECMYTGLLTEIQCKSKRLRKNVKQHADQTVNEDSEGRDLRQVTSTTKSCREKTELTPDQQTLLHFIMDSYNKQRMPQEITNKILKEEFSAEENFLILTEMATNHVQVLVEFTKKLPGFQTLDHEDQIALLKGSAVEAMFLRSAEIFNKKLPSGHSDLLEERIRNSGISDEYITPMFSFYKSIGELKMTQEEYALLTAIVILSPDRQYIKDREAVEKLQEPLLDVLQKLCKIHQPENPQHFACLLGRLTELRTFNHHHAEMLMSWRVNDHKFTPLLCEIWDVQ

Structure (SMILES): CCCCCCCCCCCCCCC
- outcome [1]: inactive
- outcome [2]: inactive
- outcome [3]: inactive
- outcome [4]: inactive
- outcome [5]: inactive
- outcome [6]: inactive
- outcome [7]: inactive
- outcome [8]: inactive
- outcome [9]: inactive
- outcome [10]: inactive
- outcome [11]: inactive
- outcome [12]: inactive
- outcome [13]: inactive

Structure (SMILES): CCOC=C(C(=O)OCC)C(=O)OCC
- outcome [1]: inactive
- outcome [2]: inactive
- outcome [3]: inactive
- outcome [14]: inactive
- outcome [4]: inactive
- outcome [6]: inactive
- outcome [15]: inactive
- outcome [8]: inactive
- outcome [10]: inactive
- outcome [16]: inactive
- outcome [17]: inactive
- outcome [18]: inactive
- outcome [11]: inactive
- outcome [13]: inactive
- outcome [19]: inactive
- outcome [20]: inactive

Structure (SMILES): O=C(Nc1ccc(Cl)c(Cl)c1)c1cc(Cl)cc(Cl)c1O
- outcome [1]: inactive
- outcome [2]: inactive
- AC50 [3]: 28.6 µM (active)
- AC50 [14]: 0.0441 µM (active)
- outcome [4]: inactive
- AC50 [6]: 0.695 µM (active)
- outcome [8]: inactive
- AC50 [10]: 8.8 µM (active)
- outcome [17]: inactive
- outcome [18]: inactive
- AC50 [11]: 0.502 µM (active)
- outcome [12]: inactive
- outcome [13]: inactive
- AC50 [19]: 50.6 µM (active)
- AC50 [20]: 52.4 µM (active)

Structure (SMILES): CCCCCc1ccc(O)cc1
- outcome [1]: inactive
- AC50 [2]: 33.4 µM (active)
- AC50 [3]: 33 µM (active)
- outcome [4]: inactive
- outcome [5]: inactive
- outcome [6]: inactive
- outcome [7]: inactive
- outcome [15]: inactive
- outcome [8]: inactive
- outcome [9]: inactive
- outcome [10]: inactive
- AC50 [17]: 2.4 µM (active)
- outcome [11]: inactive
- outcome [12]: inactive
- outcome [19]: inactive
- outcome [20]: inactive

Structure (SMILES): C=CC(=O)OCC(CO)(COCC(COC(=O)C=C)(COC(=O)C=C)COC(=O)C=C)COC(=O)C=C
- outcome [1]: inactive
- AC50 [3]: 4.59 µM (active)
- outcome [4]: inactive
- outcome [5]: inactive
- outcome [6]: inactive
- AC50 [7]: 11 µM (active)
- AC50 [15]: 19.6 µM (active)
- AC50 [8]: 2.52 µM (active)
- outcome [9]: inactive
- AC50 [10]: 3.04 µM (active)
- AC50 [16]: 16.2 µM (active)
- outcome [17]: inactive
- outcome [18]: inactive
- outcome [11]: inactive
- AC50 [12]: 3.66 µM (active)
- outcome [13]: inactive
- outcome [19]: inactive
- outcome [20]: inactive

Structure (SMILES): O=C(NCc1ncc(C(F)(F)F)cc1Cl)c1c(Cl)cccc1Cl
- outcome [1]: inactive
- AC50 [3]: 81.4 µM (active)
- outcome [14]: inactive
- outcome [4]: inactive
- outcome [5]: inactive
- outcome [6]: inactive
- outcome [7]: inactive
- AC50 [15]: 43.1 µM (active)
- outcome [8]: inactive
- outcome [9]: inactive
- outcome [10]: inactive
- outcome [16]: inactive
- outcome [17]: inactive
- outcome [18]: inactive
- outcome [11]: inactive
- outcome [12]: inactive
- outcome [13]: inactive
- outcome [20]: inactive

Structure (SMILES): c1cnc2c(c1)ccc1cccnc12
- outcome [1]: inactive
- outcome [3]: inactive
- outcome [14]: inactive
- outcome [4]: inactive
- outcome [6]: inactive
- outcome [7]: inactive
- AC50 [8]: 5.67 µM (active) and 3.9 µM (active)
- outcome [9]: inactive
- outcome [10]: inactive
- outcome [16]: inactive
- outcome [18]: inactive
- outcome [11]: inactive
- outcome [12]: inactive
- outcome [13]: inactive
- outcome [19]: inactive

Structure (SMILES): CCCCCC(C)OC(=O)COc1ccc(Cl)c2cccnc12 (stereo not drawn)
- outcome [1]: inactive
- AC50 [3]: 100 µM (active)
- outcome [14]: inactive
- outcome [4]: inactive
- outcome [5]: inactive
- outcome [6]: inactive
- outcome [7]: inactive
- outcome [8]: inactive
- outcome [9]: inactive
- outcome [10]: inactive
- outcome [16]: inactive
- outcome [17]: inactive
- outcome [11]: inactive
- outcome [12]: inactive
- outcome [13]: inactive
- outcome [19]: inactive
- outcome [20]: inactive
